# Results filed as inconclusive are left out. Active and inactive are the calls of the source. Rule for the calls: active = hit-call score of the fitted dose curve at least 0.9, where 1 is the maximum; inconclusive = response in the unintended direction; inactive = score below 0.9.
# Tested on: not listed separately
# Assay: ACEA_ER_AUC_viability: ACEA Biosciences xCELLigence Real-Time Cell Analysis on Estrogen Receptor Agonism for Viability (AID 2283782);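 note: hit means loss of impedance signal meaning reduced cell growth or viability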
# In short: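 Read-out: real-time electrical impedance (RT-CES) area under curve, loss of signal taken as reduced viability, normalized to DMSO baseline. T-47D cells, charcoal-stripped serum medium, compounds up to 100 uM final, continuous exposure, 80 h.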
Structure (SMILES),outcome,AC50
CSc1nc(NC(C)C)nc(NC(C)C)n1,inactive,
CN(C)NC(=O)CCC(=O)O,inactive,
CCOP(=O)(OCC)Oc1cc(C)nc(C(C)C)n1,inactive,
CNC(=O)ON=C(C)SC,inactive,
Cc1cc(C2CC2)nc(Nc2ccccc2)n1,,77.3 µM (active)

# Target: AR (gene 367) (UniProt P10275)
# Assay: ACEA_AR_agonist_80hr: ACEA Biosciences xCELLigence Real-Time Cell Analysis on Androgen Receptor Agonism for Proliferation (AID 2283783);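 note: hits increase impedance growth signal above DMSO baseline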
# In short: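 Impedance (RT-CES) growth signal at 80 h post-dose; 22Rv1 cells, 8-pt 1:4 series, top 100 uM final, DMSO ≤0.5%; duplicate plates; gain-of-signal fit relative to DMSO baseline.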
# Sequence of AR (gene 367) (P10275 whole entry, looked up): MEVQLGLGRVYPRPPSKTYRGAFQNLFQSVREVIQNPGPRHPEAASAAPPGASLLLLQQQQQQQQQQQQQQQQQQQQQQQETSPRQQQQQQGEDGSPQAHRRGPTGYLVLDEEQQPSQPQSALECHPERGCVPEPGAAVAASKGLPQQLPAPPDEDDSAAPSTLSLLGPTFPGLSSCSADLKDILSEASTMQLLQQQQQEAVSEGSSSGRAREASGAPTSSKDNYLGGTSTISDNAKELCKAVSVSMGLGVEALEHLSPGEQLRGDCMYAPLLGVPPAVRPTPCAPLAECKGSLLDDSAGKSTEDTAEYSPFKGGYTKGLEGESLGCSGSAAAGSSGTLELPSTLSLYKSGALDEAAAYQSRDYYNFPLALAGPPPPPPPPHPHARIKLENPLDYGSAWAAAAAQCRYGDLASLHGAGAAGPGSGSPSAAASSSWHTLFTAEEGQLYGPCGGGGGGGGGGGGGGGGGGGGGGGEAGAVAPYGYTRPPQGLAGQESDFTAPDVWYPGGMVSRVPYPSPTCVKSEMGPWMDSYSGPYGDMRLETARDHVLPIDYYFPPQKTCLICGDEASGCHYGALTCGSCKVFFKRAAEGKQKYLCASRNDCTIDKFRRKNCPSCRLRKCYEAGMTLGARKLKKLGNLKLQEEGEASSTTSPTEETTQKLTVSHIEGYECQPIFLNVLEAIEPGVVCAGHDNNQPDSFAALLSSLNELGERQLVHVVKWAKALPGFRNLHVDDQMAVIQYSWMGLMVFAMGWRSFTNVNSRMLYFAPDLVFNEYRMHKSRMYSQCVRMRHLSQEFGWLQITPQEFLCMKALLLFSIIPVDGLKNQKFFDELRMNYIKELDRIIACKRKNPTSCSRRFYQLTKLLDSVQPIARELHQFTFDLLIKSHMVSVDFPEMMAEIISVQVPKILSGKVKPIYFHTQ
row,Structure (SMILES),outcome
1,CCCOc1nn(C(=O)NS(=O)(=O)c2ccccc2C(=O)OC)c(=O)n1C,inactive
2,CC(C)=CC1C(C(=O)OCN2C(=O)C3=C(CCCC3)C2=O)C1(C)C (stereo not given),inactive
3,Cc1nn(-c2cc(NS(C)(=O)=O)c(Cl)cc2Cl)c(=O)n1C(F)F,inactive
4,COP(=O)(OC)OC(Br)C(Cl)(Cl)Br (stereo not given),inactive
5,CNC(=O)ON=C(SC)C(=O)N(C)C,inactive

# From PubChem BioAssay (EPA / NIEHS)
